The source of these data is PubChem BioAssay (Tox21).

Records with an inconclusive call do not appear. A number with no mark means an inactive call. The call rests on the fitted dose curve.
On the % scale 0 is the no-effect control and ±100 the full control effect.

The test in a line: qHTS assay to identify small molecule agonists of the endoplasmic reticulum stress response signaling pathway - cell viability counter screen (AID 1159517). Further: nearly all actives have a fitted effect of over 50% in size. The conditions noted are these: ESRE-bla HeLa viability, CellTiter-Glo luminescence, 5 h; series mostly up to 61 µM; activity change, negative = cytotoxicity: at the top concentration. From the text:
U.S. Tox21 Program National Center for Advancing Translational Sciences [NCATS] NIH Chemical Genomics Center [NCGC] U.S. Environmental Protection Agency [EPA] National Institutes of Environmental Health Sciences [NIEHS] National Toxicology Program [NTP] U.S. Food and Drug Administration [FDA] Tox21 Assay Overview: Endoplasmic Reticulum (ER) plays an important role in cellular signaling, protein folding/maturation, stress response, lipid biosynthesis, calcium storage and release etc. Under stress conditions, proteins in ER misfold or unfold, and leading to the expression of ER stress responsive genes. ER stress has been associated with a variety of pathophysiological conditions such as cancer, inflammation, neurodegenerative diseases, diabetes, ischemic heart disease etc. To identify the compounds that induce ER stress response, an ER stress reporter cell line, CellSensor ESRE-bla HeLa (Life Technologies, Carlsbad, CA) containing a beta-lactamase reporter gene under control of the Endoplasmic reticulum Stress Response Element (ESRE) was used to screen Tox21 10K compound library. The cytotoxicity of the Tox21 compound library against the ESRE-bla HeLa cell line was tested in parallel by measuring cell viability using the CellTiter-Glo assay in the same wells.
Tox21 Assay Protocol Summary: ESRE-bla HeLa cells were dispensed at 1,500 cells/6 uL of assay medium per well into black wall/clear-bottom 1536-well plates using a Multidrop Combi (ThermoFisher Scientific, Waltham, MA) dispenser. After the assay plates were incubated at 37 C and 5% CO2 for an overnight, 23 nL of compounds dissolved in DMSO, positive controls or DMSO only was transferred to the assay plate by a Pintool station (Kalypsys, San Diego, CA). The assay plates were incubated at 37 C and 5% CO2 for 5 hr. One uL of LiveBLAzer B/G FRET substrate (Life Technologies) was added using a FRD (Flying Reagent Dispenser, Aurora Discovery, San Diego, CA) and the plates were incubated at room temperature for 2 hr. Fluorescence intensity (405 nm excitation, 460 nm and 530 nm emissions) was measured using an Envision plate reader (PerkinElmer, Shelton, CT). For cytotoxicity, 4 ul/well of CellTiter-Glo reagent was added into the assay plates using an FRD. After 30 min incubation at room temperature, the luminescence intensity was measured using a ViewLux plate reader (PerkinElmer).
On the technique in general: In qHTS, concentration-response curves come from the screen itself.
On to `CCO[Si](CC(C)C)(OCC)OCC`, for which the “activity change, negative = cytotoxicity” value is -1.32%.

Take `O=C(CCBr)N1CCN(C(=O)CCBr)CC1`: the “activity change, negative = cytotoxicity” value is -1.48%.

For the compound `CC(C)OCCO`, the “activity change, negative = cytotoxicity” value was -18%.

Turning to `COc1cc(C(=O)NC2CCCNC2)cc(OC)c1OC` (stereo not given), the “activity change, negative = cytotoxicity” value is -16.1%.

In the case of `CCCCCCCCCCCCCCCCN(C)C`, the activity change, negative = cytotoxicity is -14.5% [at 6.95 µM].

Take `CN(C)CCc1c[nH]c2ccc(C[C@H]3COC(=O)N3)cc12`: the “activity change, negative = cytotoxicity” value is -1%.

In the case of `CCCCCCC(O)CO` (stereo not given), the “activity change, negative = cytotoxicity” value was 3.32%.

As to `CCCCNCC`, the “activity change, negative = cytotoxicity” value is -1.99%.

As to `O=S(=O)(O)CC(O)CCl` (stereo not given), the “activity change, negative = cytotoxicity” value was 1.97%.

As for `Cc1cccc(N)n1`, the “activity change, negative = cytotoxicity” value is -10.3% [at 78.8 µM].

Take `CCCCCCCCCCCC(C)=O`: the “activity change, negative = cytotoxicity” value is -12.9%.

On to `CC(C)(C)OC(=O)c1ccccc1C(=O)O`, for which the “activity change, negative = cytotoxicity” value was -15.4%.

As to `COCCCOc1cc(C[C@@H](C[C@H](N)[C@@H](O)C[C@H](C(=O)NCC(C)(C)C(N)=O)C(C)C)C(C)C)ccc1OC`, the “activity change, negative = cytotoxicity” value is -3.65%.

For the compound `CCC(C)(C)C`, the “activity change, negative = cytotoxicity” value is -14.6% [at 78.8 µM].

For `NCC1CCC(C(=O)Oc2ccc(CCC(=O)O)cc2)CC1` (stereo not given), the “activity change, negative = cytotoxicity” value is 1.3%.

`C/C(Cl)=C/CCl`: the “activity change, negative = cytotoxicity” value is -11% [at 78.8 µM].

Consider `CCN1CCN(C(=O)N[C@@H](C(=O)N[C@@H]2C(=O)N3[C@@H]2SC(C)(C)[C@H]3C(=O)O)c2ccccc2)C(=O)C1=O`, for which the “activity change, negative = cytotoxicity” value was -7.18%.

For the compound `COC(=O)c1cc(Cl)c(NC(C)=O)cc1OC`, the “activity change, negative = cytotoxicity” value is 8.9%.

Turning to `N=C(N)N1CCc2ccccc2C1`, the activity change, negative = cytotoxicity is 3.62% [at 6.95 µM].

As to `CCN(CC)CC`, the “activity change, negative = cytotoxicity” value was -8.27% [at 78.8 µM].

Regarding `C[C@@H]1CC[C@@]2(OC1)O[C@H]1C[C@H]3[C@@H]4CC[C@H]5C[C@@H](O)CC[C@]5(C)[C@H]4CC(=O)[C@]3(C)[C@H]1[C@@H]2C`, the activity change, negative = cytotoxicity was -1.94% [at 6.95 µM].

Regarding `COc1cnc(NS(=O)(=O)c2ccc(N)cc2)nc1`, the “activity change, negative = cytotoxicity” value was 19%.

For `CC(=O)Nc1ccc(S(=O)(=O)Nc2cc(C)on2)cc1`, the “activity change, negative = cytotoxicity” value was 7.49%.

In the case of `CCOC(=O)c1ccc(N(C)C)cc1`, the “activity change, negative = cytotoxicity” value was -14.4%.

On to `CN(C)CCCN(C)C`, for which the activity change, negative = cytotoxicity is 19.8% [at 6.95 µM].

Regarding `CCC(C)c1nccnc1OC` (stereo not given), the “activity change, negative = cytotoxicity” value was -13.4%.

Turning to `C[C@H]1COc2c(C3(N)CC3)c(F)cc3c(=O)c(C(=O)O)cn1c23`, the “activity change, negative = cytotoxicity” value is 2.74%.

Regarding `CCCCCCCCS(=O)(=O)O`, the “activity change, negative = cytotoxicity” value was 11.5% [at 78.8 µM].

`NNC(=O)CCCCC(=O)NN`: the “activity change, negative = cytotoxicity” value is 14.8%.

`C[C@@H]1CCC[C@H](C)N1CCCC(O)(c1ccccc1)c1ccccn1` (stereo not given in full): the “activity change, negative = cytotoxicity” value was -1.28%.

As for `CC(=O)OC1CCC(C(C)(C)C)CC1` (stereo not given), the “activity change, negative = cytotoxicity” value is 0.482%.

In the case of `C=CCN1CCc2nc(N)sc2CC1`, the “activity change, negative = cytotoxicity” value is 10.9%.

For the compound `CC(C)(C)NCC(O)COc1cccc2c1CCC(=O)N2` (stereo not given), the “activity change, negative = cytotoxicity” value is -6.09%.

`CC/C=C\CCOC(=O)c1ccccc1`: the “activity change, negative = cytotoxicity” value is -3.39%.

For the compound `CCCCCCCCCCCCCCCC(=O)OC`, the “activity change, negative = cytotoxicity” value was -8.82% [at 28.5 µM].

Take `CC(C)C[P+](C)(CC(C)C)CC(C)C`: the “activity change, negative = cytotoxicity” value is 11.7% [at 78.8 µM].

For `COC(=O)c1ccccc1Cl`, the “activity change, negative = cytotoxicity” value is -7.79%.

As to `C=CC(=O)OCCOCCOCC`, the “activity change, negative = cytotoxicity” value is 4.1%.

In the case of `CC1(C)S[C@@H]2[C@H](NC(=O)Cc3ccccc3)C(=O)N2[C@H]1C(=O)O` (tested in a mixture with another compound), the “activity change, negative = cytotoxicity” value was 9.14%.

Turning to `CCCC(=O)OC`, the “activity change, negative = cytotoxicity” value was 4.88%.
